NALP3 yeast inh – NALP3 inflammasome inhibitors in reconstituted yeast, primary screen, luminescence, uHTS; AID 2825, 2010; Yeast reconstituted NLRP3/ASC/caspase-1, beta-gal luminescence, 24 h; 330,000 compounds, 0.39% hits; inhibition, % at 10 µM;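 active = inhibition of 50% or more; inactive = inhibition below 50%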
tim10-1 inh – growth inhibitors of tim10-1 mutant yeast, primary screen, luminescence, uHTS | S. cerevisiae tim10-1 ts strain growth, BacTiter-Glo, 24 h | inhibition, % at 20 µM | 330,000 compounds, 2.2% hits | AID 463190, 2010;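 active = inhibition of at least 40%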;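 note: mutant grown at 25 °C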
TIM10 inh – growth inhibitors of isogenic TIM10 control yeast, primary screen, counter-screen for tim10-1 yeast inhibitor project, luminescence, uHTS. S. cerevisiae TIM10 strain growth, BacTiter-Glo luminescence, 24 h. inhibition, % at 10 µM. 330,000 compounds, 1.4% hits;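 active = inhibition of 40% or more at the single tested concentration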;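 note: wild-type TIM10 isogenic control strain grown at permissive 25 °C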
SKKanGAS inh – S. pyogenes SKKanGAS growth inhibitors in kanamycin, primary screen, streptokinase expression inhibitor project, SKKanGAS strain, BacTiter-Glo luminescence | AID 1662, 2009 | 6 h | inhibition, % at 7.5 µM | 300,000 compounds, 1.3% hits;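 active = mean replicate score, as percent of positive control median, at least 50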;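 note: strain carries kanamycin resistance gene driven by streptokinase promoter and grows in 40 µg/ml kanamycin; loss of luminescence reflects streptokinase promoter inhibition or plain growth inhibition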
tim23-1 inh – growth inhibitors of tim23-1 mutant yeast, primary screen, luminescence, uHTS. S. cerevisiae tim23-1 growth, BacTiter-Glo luminescence, 24 h. inhibition, % at 20 µM. 330,000 compounds, 1.3% hits. AID 463212, 2010;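 active = growth inhibition of the mutant yeast at or above 50%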;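 note: temperature-sensitive mutant grown at 25 °C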
tim10 confirm – growth inhibitors of wild-type TIM10 yeast, confirmation, counter-screen for tim10-1 synthetic lethality project, single concentration, luminescence, S. cerevisiae; shares compounds with TIM10 inh; S. cerevisiae tim10 strain growth, BacTiter-Glo luminescence, 24 h; inhibition, % at 10 µM; 4,600 compounds, 63% hits; AID 463215, 2010;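 active = inhibition of yeast growth at or above a set limit in either of two replicates at 10 µM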; note: this counterscreen used the strain with wild-type TIM10
tim23-1 conf – tim23-1 mutant yeast growth inhibitors, confirmation, luminescence, single concentration. shares compounds with tim23-1 inh. S. cerevisiae tim23-1 growth, BacTiter-Glo luminescence, 24 h. inhibition, % at 20 µM. 4,400 compounds, 83% hits. AID 463218, 2010;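 active = inhibition above about 39% in either of two replicate wells at 20 µM, limit read from the data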;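 note: temperature-sensitive tim23-1 mutant grown at 25 °C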
Hits are given with their value. The list is not random: actives were taken first. Their share in the collection is about 4.6%.

COc1ccc(CNC(=O)CN(C(=O)CCC(=O)Nc2ccccn2)c2ccc3c(c2)OCO3)cc1 was read as NALP3 yeast inh inactive, tim10-1 inh inactive, TIM10 inh inactive, SKKanGAS inh inactive and tim23-1 inh inactive.
`CN(C(=O)Cn1cnc2sccc2c1=O)C1CCCCC1` gave NALP3 yeast inh inactive, tim10-1 inh inactive, TIM10 inh inactive and tim23-1 inh inactive.
`Clc1cccc(Nc2ncnc3ccc(Br)cc23)c1` gave NALP3 yeast inh inactive, tim10-1 inh inactive, TIM10 inh 48.5, SKKanGAS inh inactive, tim23-1 inh 53.9, tim10 confirm 44.1 and tim23-1 conf 49.9.
For COc1ccc(Cl)cc1NC(=O)CN(C)C(=O)c1cc2c(s1)CCC(C)C2 (centres undefined) the results were NALP3 yeast inh inactive, tim10-1 inh inactive, TIM10 inh inactive, SKKanGAS inh inactive and tim23-1 inh inactive.
`CCOc1ccc2cc(C#N)c(SCC(=O)N3CCC(C)CC3)nc2c1` gave NALP3 yeast inh inactive, tim10-1 inh inactive, TIM10 inh 59, SKKanGAS inh inactive, tim23-1 inh 52, tim10 confirm inactive and tim23-1 conf 50.
Screening N/C(Cc1cccc2ccccc12)=N\OC(=O)c1cccs1 returned NALP3 yeast inh inactive, tim10-1 inh inactive, TIM10 inh 61, SKKanGAS inh inactive, tim23-1 inh 63, tim10 confirm 78 and tim23-1 conf 72.
Screening CCN(CC)CCNC(=O)c1cc2c(s1)-c1ccccc1SC2 returned NALP3 yeast inh inactive, tim10-1 inh inactive, TIM10 inh inactive, SKKanGAS inh inactive and tim23-1 inh inactive.
Cc1nnc(SCC(=O)N2CCC(c3noc4ccc(F)cc34)CC2)s1 was read as NALP3 yeast inh inactive, tim10-1 inh inactive, TIM10 inh inactive, SKKanGAS inh inactive and tim23-1 inh inactive.
Screening COc1ccccc1N1CC(C)(C)C(=O)N(C(=O)c2ccc(Cl)cc2)C1=S returned NALP3 yeast inh inactive, tim10-1 inh inactive, TIM10 inh 45, SKKanGAS inh inactive, tim23-1 inh 51, tim10 confirm 54 and tim23-1 conf 52.
O=C(O)CCN1C(=O)/C(=C/c2cn(-c3ccccc3)nc2-c2cccs2)SC1=S was read as NALP3 yeast inh inactive, tim10-1 inh inactive, TIM10 inh inactive and tim23-1 inh inactive.
Cc1cccc(NC(=S)N2CCC(NC(=O)C3CCCCC3)CC2)c1 was read as NALP3 yeast inh inactive, tim10-1 inh inactive, TIM10 inh inactive, SKKanGAS inh inactive and tim23-1 inh inactive.
Screening Cn1c(N)c(C(=O)CSc2nnc(C3CC3)n2-c2ccccc2)c(=O)n(C)c1=O returned NALP3 yeast inh inactive, tim10-1 inh inactive, TIM10 inh inactive and tim23-1 inh inactive.
Screening CC(C)(C)c1cc(C(=O)N/N=C/c2ccccc2O)n(-c2ccccc2)n1 returned NALP3 yeast inh inactive, tim10-1 inh inactive, TIM10 inh 58.6, SKKanGAS inh 73.3, tim23-1 inh 59.0, tim10 confirm inactive and tim23-1 conf 56.1.
Screening CCC(C)c1ccccc1NC(=S)NC(=O)c1ccco1 (centres undefined) returned NALP3 yeast inh inactive, tim10-1 inh inactive, TIM10 inh 41, SKKanGAS inh inactive, tim23-1 inh 54, tim10 confirm inactive and tim23-1 conf inactive.
Screening COc1cc(C(C)=O)ccc1OCC(=O)N(CCC1=CCCCC1)c1c(N)n(Cc2ccccc2)c(=O)[nH]c1=O returned NALP3 yeast inh inactive, tim10-1 inh inactive, TIM10 inh inactive, SKKanGAS inh inactive and tim23-1 inh inactive.
`COc1ccc(CNC(=O)CN(Cc2ccccc2)C(=O)CCC(=O)Nc2ccccn2)cc1` gave NALP3 yeast inh inactive, tim10-1 inh inactive, TIM10 inh inactive, SKKanGAS inh inactive and tim23-1 inh inactive.
N/C(=N\OC(=O)c1ccc(Cl)c(Cl)c1)c1cccc(CSc2ccccn2)c1 was read as NALP3 yeast inh inactive, tim10-1 inh inactive, TIM10 inh 72.2, SKKanGAS inh inactive, tim23-1 inh 78.6, tim10 confirm 83.7 and tim23-1 conf 48.9.
Screening COCc1cc(=O)[nH]c(SCCS(=O)(=O)c2ccc(Cl)cc2Cl)n1 returned NALP3 yeast inh inactive, tim10-1 inh inactive, TIM10 inh 43.8, SKKanGAS inh inactive, tim23-1 inh 57.7, tim10 confirm 35.1 and tim23-1 conf inactive.
`CC(C)CC1(C)NC(=O)N(CC(=O)Nc2ccccc2Br)C1=O` (centres undefined) gave NALP3 yeast inh inactive, tim10-1 inh inactive, TIM10 inh inactive and tim23-1 inh inactive.
CN(C)/N=C/c1c(O)ccc2ccccc12 was read as NALP3 yeast inh inactive, tim10-1 inh inactive, TIM10 inh inactive, SKKanGAS inh inactive and tim23-1 inh inactive.
Screening COc1cccc2cc(C(=O)NCCc3ccccc3)oc12 returned NALP3 yeast inh inactive, tim10-1 inh inactive, TIM10 inh 50, SKKanGAS inh inactive, tim23-1 inh 62, tim10 confirm 37 and tim23-1 conf 77.
O=S(=O)(c1cccc(NC(=S)N2CCN(c3ccccc3F)CC2)c1)C(F)F was read as NALP3 yeast inh inactive, tim10-1 inh inactive, TIM10 inh 47, SKKanGAS inh inactive, tim23-1 inh inactive and tim10 confirm 36.
Screening NC(=S)N/N=C\c1ccccc1OCc1ccccc1 returned NALP3 yeast inh inactive, tim10-1 inh inactive, TIM10 inh 40.8, SKKanGAS inh inactive, tim23-1 inh 53.2, tim10 confirm inactive and tim23-1 conf inactive.
Screening COc1ccc(C(=O)Nc2ccc3ccccc3c2)c(OC)c1 returned NALP3 yeast inh inactive, tim10-1 inh inactive, TIM10 inh 57, SKKanGAS inh inactive, tim23-1 inh 60, tim10 confirm 62 and tim23-1 conf 80.
`COc1ccc2cc(CN(Cc3ccco3)Cc3nnnn3C3CCCCC3)c(=O)[nH]c2c1` gave NALP3 yeast inh inactive, tim10-1 inh inactive, TIM10 inh 41, SKKanGAS inh inactive, tim23-1 inh 59, tim10 confirm inactive and tim23-1 conf 60.
Screening O=C(O)c1cccc(N2C(=O)c3cc4cccc(Br)c4cc3C2=O)c1 returned NALP3 yeast inh inactive, tim10-1 inh inactive, TIM10 inh inactive, SKKanGAS inh inactive, tim23-1 inh inactive and tim23-1 conf inactive.
`O=C1CSC(=Nc2ccccc2Cl)N1` gave NALP3 yeast inh inactive, tim10-1 inh inactive, TIM10 inh inactive, SKKanGAS inh inactive and tim23-1 inh inactive.
